# A selection: hits, their analogues and other compounds. The true share with any hit is near 6.1%.
# ATXN2 expr inh: reduces ATXN2 reporter expression in HEK-293 cells. HEK-293 ATXN2-luciferase reporter, luminescence, 24 h. Potency, µM (series often up to 57 µM), inactives show top-dose activity change, negative = inhibition, hits mostly inhibitors. 0.72% of 360,000 active; further: on the % scale 0 is the no-effect control and ±100 the full control effect; nearly all actives have a fitted effect of over 55% in size
#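 ATXN2-luciferase reporter cells (luciferase flanked by upstream and downstream ATXN2 gene portions) were treated 24 h at 37 °C with compounds at up to 57 uM. SteadyGlo luminescence gave expression; GF-AFC fluorescence gave viability.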
# S2 tox: cell viability loss in ATXN counter-screen | AID 651635 | Potency, µM (top dose mostly 56.7 µM), usual class: cytotoxic | 0.49% of 400,000 active | S2 cells (HEK-293 line with an ATXN2-luciferase reporter) viability, CellTiter-Fluor protease fluorescence, 24 h; further: nearly all actives have a fitted effect of over 40% in size
# TGFb inhibitor: TGF-b pathway inhibition; Potency, µM (titrated, usually from 46.1 µM), for the others: at the highest dose activity, negative = inhibition, hits mostly inhibitors; 1.2% of 410,000 active; HepG2 CAGA-GFP TGF-b/SMAD3 reporter, GFP fluorescence, 18 h; TGF-beta stimulated, 500 pg/mL final; AID 588855; further: on the % scale 0 is the no-effect control and ±100 the full control effect; nearly all actives have a fitted effect of over 65% in size
#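 HEPG2 CAGA-GFP reporter cells (1000/well, DMEM with 1% FBS) received compounds, then recombinant TGF-beta at 500 pg/mL final for 18 hours at 37 degrees C. Per-cell GFP summed per well was normalised to unstimulated and stimulated DMSO controls before curve fitting.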
# RORgamma inh: blocks mouse ROR gamma transcriptional activity; Drosophila S2 Gal4-RORgamma UAS-luciferase reporter, 20 h; 5.4% of 310,000 active; P51450; AID 2551; Potency, µM (doses to about 53.6 µM), for the others: at the top dose activity change, negative = inhibition, hits mostly inhibitors; further: on the % scale 0 is the no-effect control and ±100 the full control effect; nearly all actives have a fitted effect of over 60% in size
# Target sequence (P51450 whole entry, looked up, the tested form may be a part): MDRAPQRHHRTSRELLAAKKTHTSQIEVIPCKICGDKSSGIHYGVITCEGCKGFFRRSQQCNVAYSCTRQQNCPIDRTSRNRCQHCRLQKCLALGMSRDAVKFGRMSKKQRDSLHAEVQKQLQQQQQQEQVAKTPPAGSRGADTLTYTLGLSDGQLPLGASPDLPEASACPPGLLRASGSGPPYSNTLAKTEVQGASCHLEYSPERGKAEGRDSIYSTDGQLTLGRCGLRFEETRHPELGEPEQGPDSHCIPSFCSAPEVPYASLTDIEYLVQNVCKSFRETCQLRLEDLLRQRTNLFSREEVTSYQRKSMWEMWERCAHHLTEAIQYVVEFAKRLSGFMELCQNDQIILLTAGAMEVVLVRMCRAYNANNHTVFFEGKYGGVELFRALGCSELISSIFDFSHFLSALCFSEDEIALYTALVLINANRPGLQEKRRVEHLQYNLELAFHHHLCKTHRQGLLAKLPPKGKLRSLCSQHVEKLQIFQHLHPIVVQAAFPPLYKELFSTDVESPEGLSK
#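 Compounds are pin-transferred onto Drosophila Schneider cells expressing a copper-inducible Gal4–ROR gamma transactivation domain fusion. After 1 hr, copper sulfate is added to 700 uM final; luciferase is read 20 hr later.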
# Gal4-VP16 FLuc: inhibits Gal4-VP16 luciferase reporter, ROR gamma counter-screen; Drosophila S2 Gal4-VP16 UAS-luciferase, luminescence, 20 h; AID 2546; 3.5% of 310,000 active; Potency, µM (series often up to 53.6 µM), for the others: at the top dose activity, negative = inhibition, most hits filed as inhibitors;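 further: Gal4-VP16 expression switched on by copper sulfate through the metallothionein promoter; on the % scale 0 is the no-effect control and ±100 the full control effect; nearly all actives have a fitted effect of over 50% in size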
# HepG2 tox-1: HepG2 cytotoxicity, counter-screen for TGF-b inhibitors; HepG2 CAGA-GFP viability, ATP luminescence, 18 h; Potency, µM (top dose mostly 46.1 µM), inactives show at the top dose activity change, negative = cytotoxicity, actives largely listed as cytotoxic; 0.76% of 410,000 active
#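 HepG2 CAGA-GFP cells (1000/well, DMEM with 1% FBS) received compound, then TGF-beta at 500 pg/mL final, and were incubated 18 hours at 37 degrees C. Viability was read by CellTiter-Glo luminescence. Media-only wells were set as complete cell-killing and DMSO as no toxicity.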
# TGFb confirm: confirmation of TGF-b signaling inhibitors in HepG2 reporter cells | shares compounds with TGFb inhibitor | Potency, µM (highest dose often 46.1 µM), for inactives: at the highest dose activity, negative = inhibition, usual class: inhibitors | AID 720534 | HepG2 CAGA-GFP TGF-b reporter, GFP fluorescence, 18 h; cells stimulated with TGF-beta, 500 pg/mL | 63% of 1,600 active; further: on the % scale 0 is the no-effect control and ±100 the full control effect; nearly all actives have a fitted effect of over 65% in size
# HepG2 tox-2: HepG2 cytotoxicity, TGF-b inhibitor counterscreen. shares compounds with TGFb inhibitor. HepG2 CAGA-GFP viability, ATP luminescence, 18 h; cells stimulated with TGF-beta, 500 pg/mL. Potency, µM (highest dose often 46.1 µM), inactives show at the top dose activity, negative = cytotoxicity, hits mostly inhibitors. 27% of 1,600 active. AID 720535; further: on the % scale 0 is the no-effect control and ±100 the full control effect; nearly all actives have a fitted effect of over 70% in size
# CCL64 TGFb inh: TGF-b inhibition, CCL64 orthogonal assay. shares compounds with TGFb inhibitor. AID 720536. 41% of 1,600 active. Potency, µM (doses to about 46.1 µM), for the others: at the highest dose activity, negative = inhibition, hits mostly inhibitors. CCL64 CAGA-GFP reporter, TGF-b stimulated, GFP fluorescence, 18 h; further: nearly all actives have a fitted effect of over 65% in size
# COP TGFb inh: validation of TGF-b inhibitors in HepG2 COP promoter reporter; shares compounds with TGFb inhibitor; 3% of 1,600 active; HepG2 COP-GFP TGF-b reporter, GFP fluorescence, 18 h; cells stimulated by added recombinant TGF-beta; Potency, µM (doses to about 46.1 µM), for inactives: at the highest dose activity, negative = inhibition, most hits filed as inhibitors; further: nearly all actives have a fitted effect of over 70% in size
# The depositor's hits bear a star; i = inactive; ? = inconclusive; nt = no result given; [ ] = dose if it differs, or a comment. The call rests on the fitted dose curve; in most records, active means well fitted curve in the direction sought with a large enough effect; inconclusive means small, poorly fitted or top-dose-only effect, or another doubt; inactive means no such curve, though single readings can be large; an effect the other way counts as inactive or inconclusive. Potency means the concentration at half of the fitted maximal effect.
SMILES,ATXN2 expr inh,S2 tox,TGFb inhibitor,RORgamma inh,Gal4-VP16 FLuc,HepG2 tox-1,TGFb confirm,HepG2 tox-2,CCL64 TGFb inh,COP TGFb inh
COC(=O)C1(C(C)=O)CC2=CC[C@@H]3C(=O)N(c4ccccc4)C(=O)[C@@H]3[C@@H]2Cc2ccccc2[C@@H]1C[N+](=O)[O-] (stereo not given in full),nt,nt,nt,-0.1%,-7.7%,nt,nt,nt,nt,nt
Cc1ccc(NC(=O)c2ccccc2NS(=O)(=O)c2ccc(Cl)s2)cc1S(=O)(=O)N1CCOCC1,?,?,?,?,?,-51.5%,13µM*,?,8.2µM*,60.9%
COc1ccc(OC)c(C2SCCN2S(=O)(=O)c2cccc(C(F)(F)F)c2)c1 (stereo not given),-5.1%,i,?,29.5%,1.7%,-19.6%,?,-21.4%,-15.4%,-4.5%
C#CCCCO/N=C1/C[C@@H](O)[C@@H](O)[C@@H]2[C@@H]3C(=O)N(C4CCCCC4)C(=O)[C@H]3CC[C@@H]12,nt,nt,nt,14.0%[10 µM],5.0%[10 µM],nt,nt,nt,nt,nt
COC(C(=O)C(O)C(C)O)C1Cc2cc3cc(OC4CC(OC5CC(O)C(O)C(C)O5)C(O)C(C)O4)c(C)c(O)c3c(O)c2C(=O)C1OC1CC(OC2CC(OC3CC(O)C(OC)C(C)O3)C(O)C(C)O2)C(O)C(C)O1 (stereo not given),10µM*,?,1µM*,nt,nt,16.6%,0.366µM*,0.092µM*,1.64µM*,16.0%
Cc1nnc(SCC(=O)N/N=C/c2cn(-c3ccccc3)nc2-c2ccccc2)n1-c1ccccc1,-5.8%,?,7.08µM*,?,-3.1%,-0.4%,?,-22.8%,?,7.8%
O=C(Nc1ccc(F)cc1F)Nc1sccc1-c1nc2ccccc2s1,nt,i,11.2µM*,?,1.2%,0.5%,?,-16.5%,?,-4.9%
Cc1c(Cl)cccc1NC(=O)CN1C(=O)COc2ccc(S(=O)(=O)N3CCCCCC3)cc21,nt,nt,3.2%,nt,nt,1.0%,nt,nt,nt,nt
Cn1cnc(=N)c2[nH]cnc21,291.6%,nt,nt,nt,nt,nt,nt,nt,nt,nt
COc1ccc(C(CNC(=O)c2oc3ccc(OC)cc3c2C)N2CCCC2)cc1 (stereo not given),-23.5%,i,?,nt,nt,-29.1%,?,?,-8.4%,45.1%
COc1ccc(N2CCCC2)c(NC(=O)c2ccc([N+](=O)[O-])o2)c1,-38.7%,?,5.62µM*,-25.4%,-14.0%,-41.0%,?,?,?,8.9%
O=C(c1[nH]c(C(F)(F)F)nc1-c1ccccc1)N1CCN(c2cccc(C(F)(F)F)n2)CC1,-8.0%,i,11.2µM*,nt,nt,-28.9%,16.4µM*,-18.2%,13µM*,-0.3%
CCc1nn(CC(=O)Nc2ccc(N(CC)CC)cc2C)c(=O)c2cc3sccc3n12,nt,nt,?,nt,nt,-1.4%,nt,nt,nt,nt
COc1ccccc1NC1=C(Cl)C(=O)OC1OC(=O)c1ccco1 (stereo not given),-9.5%,i,-3.4%,?,-11.0%,-22.4%,nt,nt,nt,nt
